Compound activity as filed in PubChem.
Most compounds without a hit are left out; they make up all but 3.2% or so of the library.
ERAP1 inh: inhibitors of human ERAP1 aminopeptidase | 340,000 tested, 0.15% active | Q9NZ08 | inhibition, % at 10.7 µM | recombinant ERAP1, Leu-AMC fluorescence, 60 min;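 active = mean replicate inhibition of at least 30%, or all replicates individually reaching that 30% level; inactive = mean below 30% and not every replicate reaching it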;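 note: 0% = neutral control wells and 100% = L-leucinethiol positive control wells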
Target sequence (Q9NZ08 whole entry, looked up): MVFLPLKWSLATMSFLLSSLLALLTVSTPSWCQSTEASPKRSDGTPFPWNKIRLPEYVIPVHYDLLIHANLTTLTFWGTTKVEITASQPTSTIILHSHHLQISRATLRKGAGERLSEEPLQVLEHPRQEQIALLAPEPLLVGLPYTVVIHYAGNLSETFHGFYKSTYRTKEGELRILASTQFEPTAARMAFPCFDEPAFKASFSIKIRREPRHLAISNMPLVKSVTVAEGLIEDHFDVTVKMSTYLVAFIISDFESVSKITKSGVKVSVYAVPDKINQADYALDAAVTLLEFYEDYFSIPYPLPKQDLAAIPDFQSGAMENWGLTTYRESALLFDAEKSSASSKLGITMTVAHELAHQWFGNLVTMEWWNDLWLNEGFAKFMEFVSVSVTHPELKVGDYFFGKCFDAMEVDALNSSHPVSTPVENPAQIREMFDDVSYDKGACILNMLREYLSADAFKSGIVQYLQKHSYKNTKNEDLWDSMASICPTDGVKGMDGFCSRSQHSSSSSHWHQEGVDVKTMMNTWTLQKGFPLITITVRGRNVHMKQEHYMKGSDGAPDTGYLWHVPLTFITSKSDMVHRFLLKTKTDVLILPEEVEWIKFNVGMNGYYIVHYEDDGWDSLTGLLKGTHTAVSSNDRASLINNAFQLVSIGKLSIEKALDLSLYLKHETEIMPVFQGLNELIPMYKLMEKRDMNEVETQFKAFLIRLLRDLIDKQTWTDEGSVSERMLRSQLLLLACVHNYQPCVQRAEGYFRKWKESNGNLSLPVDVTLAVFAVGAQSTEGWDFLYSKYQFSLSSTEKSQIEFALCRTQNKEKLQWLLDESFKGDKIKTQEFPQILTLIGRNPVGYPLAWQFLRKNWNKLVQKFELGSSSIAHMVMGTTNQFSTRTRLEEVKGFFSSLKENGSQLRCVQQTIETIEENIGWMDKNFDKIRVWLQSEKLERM
PGC1a acetyl inh: lowers PGC1a acetylation signal in U2OS cells | AlphaScreen anti-acetyl-lysine; with virally co-expressed GCN5 acetyltransferase | inhibition, % at 15.6 µM | 350,000 tested, 0.17% active | AID 651687;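 active = every replicate shows inhibition of at least 40%; inconclusive = mean inhibition at least 40% but some replicate below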;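 note: 0% = neutral control wells and 100% = positive control wells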
rRNA inh HTS: inhibitors of bacterial rRNA selective over humanized ribosomes. E. coli WT GFP vs humanized-ribosome RFP mutants, fluorescence, 24 h; active compounds read low; DMSO median 0, no signal -100. GFP signal change (wild-type ribosome), % (concentration not given with the values). 350,000 tested, 1.6% active;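 active = significant combined selectivity score with lowered wild-type GFP, culture density cut under 30%, mutant RFP and density less affected; inactive = any of these conditions unmet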
INS-1E GSIS act: primary screen for activators of insulin secretion dependent on glucose, INS-1E cells, GLuc reporter luminescence; activation, % at 16.6 µM; INS-1E GLuc reporter insulin secretion, 2-3 h; AID 743287; 370,000 tested, 0.61% active;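 active = lowest replicate activation of at least 40%, so every replicate reaches that level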;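 note: 0% = median of neutral control wells and 100% = median of IBMX positive control wells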
CaV13 ICDI inh: Disruptors of the CACNA1D IQ motif to Ca2+-dependent inactivation inhibitor domain association, primary screening, Förster resonance energy transfer in intact living …. 340,000 tested, 0.098% active. AID 743397. HEK cells, CFP/YFP FRET ICDI-IQ, plate reader, 10 min; percent FRET-ratio fall versus neutral wells. inhibition, % at 12.3 µM;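 active = mean replicate inhibition of at least 30% and at least 1% of replicates passing that level; inconclusive = only one of the two criteria is met; inactive = neither criterion is met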;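 note: 0% = median of the neutral control wells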
DENV2 CPE rescue: DENV2-induced cell death inhibition. DENV2-infected cells, cytopathic effect rescue, plate reader. CPE inhibition, % at 9.99 µM. 350,000 tested, 1.7% active; in the data active = CPE inhibition above about 20%, passing the limit was not always enough; inconclusive = no clear call, values can overlap the other calls; tested in BHK-21 cells;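 note: 0% = median of neutral control wells and 100% = median of positive control wells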
* marks the source's active call; other numbers are inactive results; ? = inconclusive; . = not tested or not shown.

SMILES	ERAP1 inh	PGC1a acetyl inh	rRNA inh HTS	INS-1E GSIS act	CaV13 ICDI inh	DENV2 CPE rescue
C[C@H]1CN([C@@H](C)CO)C(=O)c2cc(-c3cccnc3)cnc2O[C@@H]1CN(C)C(=O)NC1CCCC1	-7.1	11.2	5.1	-0.9	.	-6.9
O=C(COC(=O)c1ccc(F)cc1F)NCCC1=CCCCC1	0.2	9.6	-7.3	-0.3	-15.6	-4.4
Cc1ccc(S(=O)(=O)Nc2ccc3c(c2)C(=O)N([C@H](C)CO)C[C@H](C)[C@H](CN(C)C(=O)NC(C)C)O3)cc1	4.2	-2.7	5.7	25.2	.	-2.7
Cc1ccc(S(=O)(=O)Nc2nc(C)cc(NN)n2)cc1	7.3	13.8	5.1	46.4*	-7.1	-5.2
C[C@@H]1CCCCO[C@H](CN(C)C(=O)Nc2cccc3ccccc23)[C@@H](C)CN([C@@H](C)CO)C(=O)c2cc(NS(=O)(=O)c3cn(C)cn3)ccc2O1	.	-2.1	-2.8	-4.6	.	89.0*
COCC(=O)Nc1ccc2c(c1)C(=O)N(C)[C@H]1CC[C@H](CC(=O)Nc3cn(C)nc3C)O[C@H]1CO2	.	-3.6	3.4	-2.1	.	-2.7
CO[C@@H]1CN(C)C(=O)c2ccc(NS(=O)(=O)c3ccccc3)cc2OC[C@H](C)N(Cc2ccccn2)C[C@@H]1C	0.4	-4.9	0.0	0.5	.	-3.1
C[C@@H]1CN([C@H](C)CO)C(=O)Cc2cc(NC(=O)Nc3ccc(F)cc3)ccc2O[C@@H]1CN(C)Cc1ccc(C(=O)O)cc1	-4.2	5.0	-2.7	1.2	.	-4.7
Cc1ccc(S(=O)(=O)NCc2c(Cl)cccc2Oc2ccccc2)cc1	.	-20.9	.	.	.	.
CCCCCC[N+](C)(C)CCSSCC[N+](C)(C)CCCCCC	.	-2.4	4.1	6.4	-4.0	1.6
Cc1ccc(S(=O)(=O)N(C)C[C@@H]2OCCCC[C@@H](C)Oc3ccc(NS(=O)(=O)c4c(C)noc4C)cc3C(=O)N([C@H](C)CO)C[C@H]2C)cc1	-1.1	-12.1	1.5	-18.8	.	61.7*
CC(=O)N(CCOc1ccccc1)CCOc1ccccc1	-1.0	.	-23.3*	-10.3	-4.8	-5.1
COc1ccc(CCNC(=O)CSC2=NS(=O)(=O)c3cc(F)ccc3N2)cc1OC	-9.2	-8.7	2.5	.	-15.8	-6.7
COc1ccc(S(=O)(=O)Nc2ccc3c(c2)OCO3)cc1OC	4.9	-3.4	-1.2	43.3*	-4.0	.
CC(C)NC(=O)N(C)C[C@H]1Oc2ccc(NS(C)(=O)=O)cc2C(=O)N([C@H](C)CO)C[C@H]1C	-0.8	-2.8	2.9	25.0	.	-8.4
Cc1nc2ccc(Br)cc2c(=O)n1Cc1cccs1	1.3	.	-31.8*	8.0	-5.3	-0.1
CC(C)(C)C1=Nn2c(nnc2C2CCCCC2)SC1	.	7.8	.	80.9*	-4.5	.
CC(NC(=O)C1CCCN1S(=O)(=O)c1ccc2c(c1)n(C)c(=O)c(=O)n2C)c1ccccc1 (stereo not drawn)	-2.2	4.5	13.4	54.0*	-10.4	1.1
CNC[C@@H]1Oc2cc(C#CCC(C)C)ccc2S(=O)(=O)N([C@H](C)CO)C[C@H]1C	-0.6	-17.6	1.1	-3.2	.	18.9
CCN(CC)CCn1c(=N)n(CC(O)COc2ccccc2)c2ccccc21 (stereo not drawn)	-1.7	38.8	15.7	51.2*	-5.1	-1.7
C[C@@H](NC(=O)C[C@@H]1CC[C@H]2[C@@H](COC[C@H](O)CN2C(=O)Nc2cc(Cl)cc(Cl)c2)O1)c1ccccc1	-2.4	-10.5	-25.3	-29.4	.	40.1*
COc1ccccc1CNC(=O)C[C@@H]1C[C@@H]2c3cc(NC(=O)Nc4ccc(C(F)(F)F)cc4)ccc3O[C@@H]2[C@@H](CO)O1	.	.	-3.7	-10.1	.	.
C[C@H](CO)N1C[C@H](C)[C@@H](CN(C)CC2CCCCC2)Oc2ccc(NS(=O)(=O)c3cn(C)cn3)cc2CC1=O	-0.3	-9.9	-2.3	11.1	.	-9.1
Cc1ccc2c(c1)CCCN2C(=O)c1ccc2c(c1)OCO2	.	.	.	53.7*	.	.
COc1ccc(NC(=O)Nc2cccc3c2O[C@H](CN(C)C(=O)NC2CCCCC2)[C@H](C)CN([C@@H](C)CO)C3=O)cc1	0.2	5.3	-5.2	-7.1	.	88.4*
SMILES	ERAP1 inh	PGC1a acetyl inh	rRNA inh HTS	INS-1E GSIS act	CaV13 ICDI inh	DENV2 CPE rescue
COc1cc2c(cc1OC)-c1cc(N3CCc4ccccc43)nc(=O)n1CC2	-0.5	14.0	6.3	42.8*	-4.6	-5.7
COc1ccc(S(=O)(=O)N(C)C[C@@H]2Oc3c(NC(=O)NC(C)C)cccc3C(=O)N([C@@H](C)CO)C[C@H]2C)cc1	-2.3	5.4	-4.8	-9.7	.	-6.3
CN1C(=O)c2cc(NC(=O)C3CCOCC3)ccc2OC[C@@H]2O[C@H](CC(=O)O)CC[C@@H]21	.	3.9	-0.3	1.6	.	.
C[C@@H]1CN([C@@H](C)CO)C(=O)Cc2cc(NC(=O)CCC(F)(F)F)ccc2O[C@@H]1CN(C)CC1CC1	2.7	9.3	1.4	4.9	.	42.5*
O=C(C[C@H]1CC[C@@H]2[C@H](COC[C@H](O)CN2S(=O)(=O)c2ccccc2)O1)NCC1CCCCC1	-1.0	0.4	-2.7	-0.6	.	-6.4
O=C(C[C@@H]1CC[C@H](NC(=O)C2CC2)[C@@H](CO)O1)NCc1ccccc1Cl	-0.3	-1.8	-0.1	12.2	.	1.1
COc1cccc2c1C(CO)N1C(C#N)C3CC(C(=O)O)C(C1C2)N3C (stereo not drawn)	-3.3	66.4*	4.5	7.4	.	-11.1
O=C(c1ccccc1F)N1CC[C@@H]2[C@@H](CO)Nc3ccc(C#Cc4ccccc4F)cc3[C@@H]21	-0.8	-5.1	2.2	32.3	.	2.0
C[C@@H]1CN([C@H](C)CO)C(=O)c2cccc(NS(=O)(=O)c3cn(C)cn3)c2O[C@H]1CN(C)C(=O)Nc1ccc(F)cc1	-3.9	-1.5	0.9	-4.6	.	71.5*
CC(C)NC(=O)C1(C)CCN1Cc1cccc(C#N)c1 (stereo not drawn)	0.2	.	7.1	43.0*	-4.6	4.6
CC(C)CN(C(=O)c1cc(Cl)nc2ccccc12)c1c(N)n(Cc2ccccc2)c(=O)[nH]c1=O	4.5	.	-1.9	8.7	-5.6	55.9*
O=C(O)COc1ccc2c3c(c(=O)oc2c1)CCC3	.	5.0	.	130.5*	-5.2	.
CN1CCN(C(=O)C[C@H]2CC[C@H]3[C@H](COc4ccc(NC(=O)C5CCCC5)cc4C(=O)N3C)O2)CC1	2.3	3.9	5.1	-6.1	.	7.6
COC(=O)c1c(NC(=O)c2ccccc2C(=O)O)sc2c1CCC2	-24.9	6.1	-20.7*	-11.2	-2.9	9.4
COc1ccc(NC(=O)Nc2ccc3c(c2)CC(=O)N([C@H](C)CO)C[C@@H](C)[C@@H](CN(C)S(=O)(=O)c2ccc(C)cc2)O3)cc1	.	9.4	-1.6	-5.2	.	.
N#Cc1c(N)n(C2CCCCC2)c2nc3ccccc3nc12	.	-6.1	.	43.1*	.	.
CC(=O)c1cccc(NC(=O)C2=CC(c3cccs3)=NS(=O)(=O)N2C)c1	-2.8	-14.7	-19.5*	-8.4	-13.1	-3.0
CC(C)Oc1ccc(C(CC(=O)O)NC(=O)Cc2ccc(Cl)cc2)cc1 (stereo not drawn)	-2.6	2.1	9.7	-7.8	-3.8	3.6
